In PubChem BioAssay (EPA / NIEHS) one finds outcome and AC50 data, which are given here for 40 compounds.

Active and inactive are the calls of the source. The calls were made as follows: active = hit-call score of the fitted dose curve at least 0.9, where 1 is the maximum; inactive = score below 0.9.

In general, AC50 refers to the midpoint of the concentration-response curve, whichever way the signal moves.

Read-out in this experiment: Apolipoprotein A-V (APOA5) gene, APOA5 (gene 116519)
Kind of experiment: LTEA_HepaRG_APOA5: Life Technologies and Expression Analysis (LTEA) Assay for Apolipoprotein A-V (APOA5) gene using HepaRG (AID 2283474). The note with it: mRNA level, 48 h; actives raise or lower the signal. The method, then: LTEA_HepaRG is a cell based, multiplexed-readout assay that uses HepaRG, a human liver cell line, with measurements taken at 48 hours after chemical dosing on a 96-well plate.LTEA_HepaRG_APOA5 is one of 102 assay component(s) measured in the LTEA HepaRG cell culture assay. It is a marker of Steatosis.Data from the assay component LTEA_HepaRG_APOA5 was analyzed into 1 endpoint. This assay endpoint, LTEA_HepaRG_APOA5, was analyzed with bidirectional fitting relative to DMSO as the negative control and baseline of activity. Using a type of inducible reporter, measures of mRNA induction for gain or loss-of-signal activity can be used to understand regulation of transcription factor activity. To generalize the intended target to other relatable targets, this assay endpoint is annotated to the apolipoprotein intended target family, where the subfamily is Steatosis.
A total of 1060 chemcials from the ToxCast library were tested in eight-point concentration-response experiments. Cell culture and cytotoxicity assays were conducted at Thermo Fisher Scientific's Custom Services facility (Madison, WI). A single lot of human HepaRG cells (Thermo Fisher Scientific, Frederick, MD) was used for the cell culture experiments. 96-well format collagen type I coated plates of human HepaRG cells were prepared using established methods. Briefly, cryopreserved HepaRG cells were thawed, plated at a density of approximately 100,000 cells/well in HepaRG Thaw, Plate, and General Purpose media (HPRG770, Thermo Fisher Scientific), and incubated for 48 hours. 0.5% DMSO was selected as vehicle control to balance the requisite need of DMSO in HepaRG cultures to maintain differentiation (for example, baseline metabolism, proportions of hepatocytes vs. cholangiocytes), while enabling further hepatic receptor pathway activation (for example, PXR and CAR) in response to chemical exposure. 48 hours after plating, the culture medium was replaced with HepaRG Serum-Free Incudtion Media. Cells were exposed to each test chemical in duplicate and maintained in CO2 incubators for another 48 hours. Chemical plates were thawed to room temperature and 200x concentrations of treatment groups were prepared. 8-point conentration-reponse curves were made with the highest exposure at 100 uM, followed by half-log dilutions, all in 0.5% DMSO. Each test plate contained variouse controls, induction positive controls (1mM phenobarbital), cytotoxicity positive controls ([…] aflatoxin B1), vehicle controls (0.5% DMSO), and total lysis controls (0.5% DMSO). Cell morphology images were taken using an Essen IncuCyte FLR automated microscope, with six 96-well plates imaged in about 24 minutes. Images were captured and exported and JPEG files. Spent culture media was transfered to black-well plates for the LDH assay, and remaining media was sorted at -80 C for later use. Cells were treated with RLT buffer and frozen until shipped for gene expression analysis. Total RNA was isolated from the cell suspension in 75 uL of Buffer RLT (Qiagen, Germantown, MD 20874) by Quintiles/Expression Analysis (Durham, NC) using a custom isolation procedure. Total RNA from each plate well was transferred to a preamplification plate. Fluidigm's 96.96 Dynamic ArrayTM (Fluidigm, Amsterdam, the Netherlands) technology was used for gene expression analyses by quantitative reverse transcription polymerase chain reaction (qRT-PCR, performed by Quintiles/Expression Analysis, Durham, NC)89. Standard TaqManTM Assays (Applied Biosystems/ThermoFisher Scientific, Foster City, CA) were used to assess the expression of 93 genes selected based on their selectivity and sensitivity to important hepatic receptors known to be modulated by environmental chemicals; importance in human hepatocyte functionality; and hepatotoxicity. […]
As to `O=C1c2c(O)cccc2Cc2cccc(O)c21`, the result was inactive.
For `CN(C)C(=O)NC1(c2ccccc2)CCN(CCC[C@]2(c3ccc(Cl)c(Cl)c3)CCCN(C(=O)c3ccccc3)C2)CC1`, the AC50 is 21.3 µM (active).
Take `CC(=O)OCC(COC(C)=O)OC(C)=O`: the result was inactive.
Take `CC1=C(C)S(=O)(=O)CCS1(=O)=O`: the AC50 was 0.187 µM (active).
In the case of `CC1(C)C(=O)NC(=O)N1CO`, the call was inactive.
The same measure, in the same setting: as for `O=C1O[C@H]([C@H](O)CO)C(O)=C1O`, the entry is “inactive”; as for `Cc1occc(=O)c1O`, “inactive”.
Same read-out and setting: as for `Cc1ccc(C(C)(C)C)c(O)c1`, the entry is “inactive”; as for `CCCCC(CC)COC(=O)CCCCCCCC(=O)OCC(CC)CCCC` (stereo not given), “inactive”; as for `CC(COCC(C)OC(=O)c1ccccc1)OC(=O)c1ccccc1` (stereo not given), “inactive”.
Take `COC(=O)CCC(=O)OC`: the compound was classed as inactive.
On the same count and under the same terms, for `CCN(CC)CCOc1ccc(C(=C(Cl)c2ccccc2)c2ccccc2)cc1` the value was “inactive”; for `C=CCCCCCCCCCCCC`, “inactive”; for `CN(C)CCCN(C)CCCN(C)C`, “inactive”.
Still for that read-out and setting: as for `COC(=O)CCCC(=O)OC`, the entry is “inactive”.
`CN(C)CCCN1c2ccccc2Sc2ccc(Cl)cc21`: the AC50 is 85.8 µM (active).
As for `O=C1CCCCC1`, the outcome was inactive.
On the same count and under the same terms, for `O=C(O)CC(O)(CC(=O)O)C(=O)O` the value was “inactive”; for `CCCCc1nc2cccnc2n1Cc1ccc(-c2ccccc2-c2nnn[nH]2)cc1`, “inactive”; for `O=C(NS(=O)(=O)/C=C/c1cccs1)c1ccc(F)cc1Br`, “inactive”.
Take `S=c1[nH]c2ccccc2s1`: the result was inactive.
Still for that read-out and setting: as for `CC(C)COC(=O)CCCCC(=O)OCC(C)C`, the entry is “inactive”; as for `CC(C)c1cccc(C(C)C)c1`, “inactive”.
Still for that read-out and setting: as for `Cn1cnc2c1c(=O)[nH]c(=O)n2C`, the entry is “inactive”; as for `CCc1nc(N)nc(N)c1-c1ccc(Cl)cc1`, “inactive”.
On the same count and under the same terms, for `COc1ccc(OC(F)(F)F)cc1CN[C@H]1CCCN[C@H]1c1ccccc1` the value was “inactive”.
In the case of `CC(C)OC(=O)C(C)(C)Oc1ccc(C(=O)c2ccc(Cl)cc2)cc1`, the AC50 was 0.0432 µM (active).
For the compound `O=C(O)c1[nH]n(-c2ccc(S(=O)(=O)O)cc2)c(=O)c1N=Nc1ccc(S(=O)(=O)O)cc1`, the call was inactive.
Take `Cc1c(C)c2c(c(C)c1O)CCC(C)(COc1ccc(CC3SC(=O)NC3=O)cc1)O2` (stereo not given): the compound was called inactive.
For `O=C(O)c1cccnc1`, the compound was classed as inactive.
The same measure, in the same setting: as for `NC=O`, the entry is “inactive”.
Still for that read-out and setting: for `CSc1ccc(Oc2ccc(S(N)(=O)=O)cc2CN(C)C)cc1C` the value was “inactive”.
The same measure, in the same setting: for `CC(N)=O` the value was “inactive”.
With `Oc1ccccc1O`, the result was inactive.
For `O=C(Oc1ccccc1)c1cccc(C(=O)Oc2ccccc2)c1`, the outcome was inactive.
As for `CCCCCCCC(=O)OC`, the compound was called inactive.
Consider `COc1ccc(C(=O)Nc2nc3ccccc3c(NCc3ccccc3)c2C#N)cc1`, for which the compound was classed as inactive.
On the same count and under the same terms, for `CC(=O)O` the value was “inactive”; for `CCOCCOCCO`, “inactive”; for `C/C=C/c1ccc(OC)cc1`, “inactive”.
